Mcl-1 Bim block – human Bim-Mcl-1 interaction inhibition. Q07820. Bead-based flow cytometry, Bim peptide-Mcl-1 binding. inhibition, % at 10 µM. 0.1% of 190,000 active. AID 1009; in the data active = inhibition above about 40%;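 note: 0% = no compound tracer wells and 100% = peptide blocker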
Mcl1 Bid PPI – disrupts binding of human Mcl-1 to Bid peptide; Q07820; TR-FRET Mcl-1/Bid-Dy647 peptide binding, 1536-well; inhibition, % at 21.7 µM; 0.97% of 220,000 active; AID 1021;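 active = compounds that cut the binding signal by more than half at the single screening dose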;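 note: His-tagged Mcl-1 with europium anti-His antibody binding Bid BH3 peptide; 0% = Mcl-1 plus peptide wells and 100% = peptide-only wells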
Mcl1-Noxa inh – disrupts binding of human Mcl-1 to Noxa peptide; Q07820; TR-FRET Mcl-1/Noxa peptide binding, 2 h; inhibition, % at 21.7 µM; 1.5% of 220,000 active;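 active = compounds that cut the protein-peptide binding signal by more than 50% relative to plate controls in a single-dose test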;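 note: His-tagged Mcl-1 with rhodamine Noxa BH3 peptide and terbium anti-His antibody; 0% = Mcl-1 plus Noxa peptide wells and 100% = peptide-only wells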
MCL1 BIM primary – inhibitors of human MCL1 binding to BIM-BH3 peptide; Q07820; GST-MCL1 / FITC-Bim-BH3 fluorescence polarization; inhibition, % at 10.9 µM; 0.68% of 320,000 active; AID 2057;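 active = inhibition above the mean inhibition of all tested compounds plus 3 SD, set per campaign, cut at about 40% in these data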;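 note: 0% = DMSO wells and 100% = unlabeled Bim-BH3 peptide control; higher means more loss of mP so more displacement of Bim peptide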
BCLXL inh confirm – Bcl-xL (human) inhibition, MCL1 counter-screen confirmation; shares compounds with MCL1 BIM primary; AID 2166; inhibition, % at 10.9 µM; 54% of 1,700 active; GST-Bcl-xL / FITC-Bim BH3 peptide FP binding;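 active = inhibition above a cutoff equal to the mean inhibition of all tested compounds plus 3 SD, cut at about 30% in these data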;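 note: 0% = DMSO wells and 100% = unlabeled Bim BH3 control peptide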
Target sequence (Q07817 whole entry, looked up): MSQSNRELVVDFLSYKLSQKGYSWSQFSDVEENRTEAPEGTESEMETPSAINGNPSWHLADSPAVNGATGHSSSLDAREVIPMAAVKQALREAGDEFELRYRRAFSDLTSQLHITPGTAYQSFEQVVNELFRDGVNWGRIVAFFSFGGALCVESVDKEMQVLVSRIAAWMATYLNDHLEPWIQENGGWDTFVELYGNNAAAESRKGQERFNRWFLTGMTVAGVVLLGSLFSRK
MCL1 inh confirm – MCL1-BIM-BH3 interaction inhibition, confirmation. shares compounds with MCL1 BIM primary. GST-MCL1 / FITC-Bim-BH3 fluorescence polarization. inhibition, % at 10.9 µM. 61% of 1,700 active. AID 2168;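 active = inhibition above the average of all tested compounds plus 3 SD, cut at about 40% in these data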;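 note: 0% = DMSO wells and 100% = unlabeled Bim-BH3 control peptide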
* marks the source's active call; other numbers are inactive results; nt = no result given; + = active, no number. In the library only some 2% were active in any assay of this set; here they are far more common.

SMILES	Mcl-1 Bim block	Mcl1 Bid PPI	Mcl1-Noxa inh	MCL1 BIM primary	BCLXL inh confirm	MCL1 inh confirm
Cc1cccc(C)c1NC(=O)C(C)N1CCCCC1 (stereo unspecified)	nt	-10	-12	4	nt	nt
C#CCN1C(=O)S/C(=C\c2ccc(-c3ccc(C(=O)O)cc3C)o2)C1=O	nt	nt	nt	66*	1	15
O=C(O)C1Nc2ccc(OC(F)(F)F)cc2C2C=CCC12 (stereo unspecified)	nt	nt	nt	106*	15	67*
COc1ccc2c(c1OC)C(=O)OC2Nc1nc(-c2cccc([N+](=O)[O-])c2)cs1 (stereo unspecified)	nt	10	0	-1	nt	nt
Cc1ccc(-c2ccc(/C=C(\C#N)C(=O)Nc3cc(C)nn3-c3ccccc3)o2)cc1	-3	64*	nt	+	+	+
Cc1nc2sc3c(c2c2nc(-c4ccco4)nn12)CCCC3	5	-11	-4	nt	nt	nt
